Laboratory results reported in PubChem BioAssay AID602140 (NMMLSC, 2011).
Several values for one entry are separate records, joined by “and”; a condition that tells them apart may be missing. Identical values can stand only once. Some of the results follow. A number with no mark means an inactive call. The rule behind the calls is not given here.

Tested on: Botulinum neurotoxin type F light chain protease (Clostridium botulinum)
Test: BoNT/F light chain protease inhibitors, confirmation, biochemical, flow cytometry, cherry pick 1 (AID 602140)
Conditions: multiplex microsphere protease cleavage assay, at 10 µM, active compounds read high

Compound `COCCn1nnnc1C(c1cc2ccc(OC)cc2[nH]c1=O)N1CCc2ccccc2C1` (configuration not stated) has an inhibition of -9.6%.

With `COc1ccc(NS(=O)(=O)c2cc(C(=O)Nc3ccccc3C(=O)O)ccc2C)cc1` the inhibition was -0.5%.

In the case of `Cc1cccc2cc3c(N)c(C(=O)N4CCCc5ccccc54)sc3nc12`, the inhibition is reported as 0.3%.

For `Cc1ccc2[nH]cc(CCNC(=O)C3CCCCC3)c2c1`, the inhibition was 0.6%.

With `Clc1ccc(-c2ncc3ccccn23)c(Cl)c1` the inhibition was -4.7%.

`Cc1ccc(-c2nc(-c3cccnc3)sc2CC(=O)Nc2ccc(C)c(Cl)c2)cc1` gave an inhibition of -18.6%.

`COc1ccc(Br)cc1CNCCc1cccc(Cl)c1` showed an inhibition of -10%.

`CC(C)Cc1nnc(NC(=O)CCC(=O)Nc2ccc3cn[nH]c3c2)s1` showed an inhibition of -1.9%.

Work on `Cc1cc(S(=O)(=O)NC2CCCC2)ccc1-n1cnnn1` yielded an inhibition of 3.7%.

In the case of `CCOc1ccc(NC(=O)CC(Cc2ccc(Cl)cc2)C(=O)O)cc1` (configuration not stated), the inhibition is reported as -1.5%.

`COc1ccc(C(=O)Nc2nc(-c3ccc(OC)cc3)c(-c3ccc([N+](=O)[O-])cc3)s2)cc1` showed an inhibition of 4%.

`CCOc1nnc(C)c2c(C)n(-c3cccc(Cl)c3)nc12` showed an inhibition of 18.1%.

`Cc1ccccc1NC(=O)c1cc(S(=O)(=O)Nc2cccc(C(=O)O)c2)ccc1Cl` gave an inhibition of -1.9%.

`Nc1ccccc1Sc1cc(Cl)nnc1Cl` was tested, and the inhibition was -1.4%.

For `COc1ccc(N(CC(=O)NCCSCc2cccc(Cl)c2)S(C)(=O)=O)cc1`, the inhibition was -2.3%.

`CC1CCN(C(=O)c2ccc(S(=O)(=O)Cc3cc(F)ccc3F)c([N+](=O)[O-])c2)CC1` showed an inhibition of 1.2%.

With `O=C(O)c1cc(S(=O)(=O)NC2CCCc3ccccc32)ccc1O` (configuration not stated) the inhibition was -1.4%.

With `CCCN1C2CCCC1CC(NC(=O)c1cccc(OC)c1)C2` (configuration not stated) the inhibition was 0.9%.

`CC(=O)c1cccc(NC(=O)N2CCCC2C(=O)NCCc2ccccc2)c1` (configuration not stated) showed an inhibition of 0%.

Compound `OC(c1ccc(Cl)cc1)C(CN1CCOCC1)c1ccccc1` (configuration not stated) has an inhibition of 3.4%.

`CC(=O)Nc1ccc(Oc2ccc3c(c2)C(=O)NC3=O)cc1` showed an inhibition of -3.5%.

`COc1ccc(C2CC(c3cccs3)=NN2c2nc(C)c(C(C)=O)s2)cc1OC` (configuration not stated) was tested, and the inhibition was -1.7% and 7.1%.
